About 1,100 (1.7%) of roughly 63,000 compounds were called active. Rule as the data show it: active = cytotoxicity above about 50%; inactive = the rest. The full list was thinned out, with actives kept by preference. Results with a measured potency or affinity are listed apart.

This test in a line: cytotoxicity in HPDE-C7 cells, cell-based, fluorescence, HTS (AID 430).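 Also: cells exposed to compound for 48 hours before viability readout; 0% = vehicle and 100% = reference cytotoxic drug.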 The conditions noted are these: HPDE-C7 pancreatic duct cells viability, at 10 µM, hits give high values.
Regarding `COc1ccc(CNc2nc3c(c(=O)[nH]c(=O)n3C)n2Cc2ccccc2C)cc1`, the cytotoxicity is -5.5% (inactive).
Take `CCc1c(C)nc(Nc2nc(C)c3cc(OC)ccc3n2)[nH]c1=O`: the cytotoxicity is 56.1% (active).
For `CSc1nc(N)nc(SCC(=O)C23CC4CC(CC(C4)C2)C3)c1C#N` the value was 74% (active); for `Cc1nn(CCCC(=O)N2CCc3ccccc3C2)c(=O)c2cc3sccc3n12`, -7.2% (inactive).
For the compound `Cc1oc(-c2cccc(Cl)c2)nc1CN1CCC(C(=O)N2CCN(c3ccccc3F)CC2)CC1`, the cytotoxicity was 54.5% (active).
Turning to `N=c1c(C(=O)NCc2ccccc2)cc2c(=O)n3ccccc3nc2n1Cc1ccco1`, the cytotoxicity is 1.8% (inactive).
In the case of `CCOC(=O)C1CCCN(C(=O)c2cn(CC)c3ccc(S(=O)(=O)N4CCCC4)cc3c2=O)C1` (stereo unspecified) it was -6.2% (inactive); in that of `CC1Cc2ccccc2N1C(=O)CSc1ncccc1C(=O)O` (stereo unspecified), -4.3% (inactive).
Turning to `O=C(Nc1nc(-c2cc3ccccc3oc2=O)cs1)c1ccco1`, the cytotoxicity was 85% (active).
`CCN(CC)c1ccc(C(=O)Nc2cccc(F)c2)cc1`: the cytotoxicity was 34% (inactive).
In the case of `O=C(c1cccc2ccccc12)N1CCN(CC2CC=CCC2)CC1` (stereo unspecified) it was -22% (inactive); in that of `Cc1cc(S(=O)(=O)N(Cc2ccc3c(c2)OCO3)CC2CCCO2)ccc1-n1cnnn1` (stereo unspecified), -7.2% (inactive); in that of `C=C(C)COc1ccc(-c2n[nH]c(C)c2Oc2ccccc2OC)c(O)c1`, 61.3% (active).
As for `Cc1[nH]c2ccc(-c3nnc(SCC(=O)c4ccccc4F)o3)cc2c1C`, the cytotoxicity was 66.4% (active).
For `COc1ccc(NC(=O)CNc2cccc(C#N)c2)cc1Cl` the value was 2.9% (inactive); for `Cc1nc(NC(=O)c2ccco2)sc1C(=O)Nc1ccc(Br)cc1`, 65.7% (active).
As for `Cc1[nH]c2ccccc2c1C(=O)CN1CCCCC1CCO` (stereo unspecified), the cytotoxicity was -11.2% (inactive).
As to `Cc1c(C(=O)OCc2ccccc2)[nH]c2c1C(=O)CC(c1ccco1)C2` (stereo unspecified), the cytotoxicity is 65.7% (active).
In the case of `Cc1ccc(Cl)c(Nc2ccccc2C(=O)O)c1Cl` it was 66.2% (active).
For `O=C(Cn1cccc1)Nc1ccc(OC(F)(F)F)cc1` the value was -1.8% (inactive); for `Cc1ccc(-n2cc(-c3ccccc3)[nH]c2=O)cc1F`, -20.5% (inactive).
In the case of `CCN1C(=O)c2ccccc2S(=O)(=O)c2ccc(C(=O)NCc3cccnc3)cc21`, the cytotoxicity is -0.2% (inactive).
On to `CC12CCC(C(N)=O)(c3nc4ccccc4nc31)C2(C)C` (stereo unspecified), for which the cytotoxicity is -7.6% (inactive).
As for `CC(=O)Oc1cc2c(C(=O)NCCCN3CCOCC3)c(C)oc2c2ccccc12`, the cytotoxicity is 5.1% (inactive).
Take `N#CC1=C(N)n2c(s/c(=C\c3ccco3)c2=O)=C(C#N)C1c1ccco1` (stereo unspecified): the cytotoxicity was 12.3% (inactive).
For `Cc1ccc(SC/C(O)=C(\C#N)c2nc3ccccc3n2C)cc1` the value was 16.2% (inactive); for `CCN(Cc1ccccc1)S(=O)(=O)c1ccc(C(=O)Nc2nnc(-c3ccccc3OC)o2)cc1`, 35.6% (inactive); for `Cc1cc(=O)[nH]c(SCc2cc(=O)n3nc(C)sc3n2)n1`, 2.5% (inactive).
In the case of `COC(=O)Cc1cc(=O)n(-c2nc3ccccc3[nH]2)[nH]1` it was -3% (inactive); in that of `COc1ccc(-c2ccc(SCC(=O)NCc3ccco3)nn2)cc1`, -13.7% (inactive).
For `O=C(CCS(=O)(=O)c1ccc(Br)cc1)N1CCN(c2ccccc2)CC1` the value was -1.2% (inactive).
For `O=C(NC1CCCCCCC1)c1c(O)c2ccccc2[nH]c1=O`, the cytotoxicity is -13.7% (inactive).
Consider `CCOC(=O)c1sc(NC(=O)c2ccc(S(=O)(=O)N3CCOCC3)cc2)cc1C`, for which the cytotoxicity was -2.3% (inactive).
Take `O=C(O)C1C2C=CC3(CN(Cc4ccccn4)C(=O)C13)O2` (stereo unspecified): the cytotoxicity is 63.6% (active).
In the case of `O=C(COc1ccc(Cl)cc1Cl)NCCCn1ccnc1`, the cytotoxicity was -3.9% (inactive).
Consider `CN(C(=O)C12CC3CC(CC(C3)C1)C2)C1CCS(=O)(=O)C1` (stereo unspecified), for which the cytotoxicity was -5.1% (inactive).
Take `O=C(COC(=O)C1CCN(C(=O)c2ccc(Cl)cc2)CC1)c1ccco1`: the cytotoxicity is 1.1% (inactive).
For `COc1ccc(-c2nc3ccccc3c(=O)n2CCCn2ccnc2)cc1`, the cytotoxicity is -0.2% (inactive).
In the case of `Cc1c(NC(=O)Nc2ccc(Cl)cc2)c(=O)n(-c2ccccc2)n1C`, the cytotoxicity was -19.8% (inactive).
Consider `CC(C)C1N(S(=O)(=O)c2ccccc2)CCN1S(=O)(=O)c1ccccc1`, for which the cytotoxicity is 2% (inactive).
`Cn1c2c(c(=O)n(C)c1=O)C(NC(=O)c1ccco1)(C(F)(F)F)C(=O)N2` (stereo unspecified): the cytotoxicity was -22.3% (inactive).
As to `CCOC(=O)N1CCN(c2c(N3CCc4ccccc4C3)c(=O)c2=O)CC1`, the cytotoxicity was -10.2% (inactive).
For `CC1CCCN(S(=O)(=O)c2ccc(NC(=O)c3cccc(-n4cnnn4)c3)cc2)C1` (stereo unspecified) the value was 18.2% (inactive); for `CCN(CC)C(=O)CSc1nnc(-c2cccs2)n1Cc1ccco1`, 17.7% (inactive); for `Nc1ccc(-c2nc3ccc(-c4nc5ccccc5o4)cc3[nH]2)cc1`, 76.2% (active).
With `CC(=O)Nc1ccc(C)cc1NC(C)=O`, the cytotoxicity was -3.9% (inactive).
Turning to `N#CC1=C(N)C(C#N)(C#N)[C@H](c2ccncc2)[C@H]2CC3(CC=C12)OCCO3`, the cytotoxicity was -12.1% (inactive).
Take `CCCCNC(=O)Nc1cc(C(F)(F)F)c[nH]c1=O`: the cytotoxicity is 4.6% (inactive).
Consider `CCC(c1nnnn1C1CCCCC1)N(Cc1ccco1)Cc1cc2ccc(OC)cc2[nH]c1=O` (stereo unspecified), for which the cytotoxicity was 56.8% (active).
For `Clc1ccc2oc(-c3ccccc3)nc2c1`, the cytotoxicity was -4.4% (inactive).
With `COc1ccc(C2C3=C(Nc4ncnn42)c2ccccc2CC3)cc1OC` (stereo unspecified), the cytotoxicity was 32.9% (inactive).
Take `COc1ccc(CCNC(=O)CSc2nnnn2-c2ccccc2OC)cc1OC`: the cytotoxicity was 8% (inactive).
Regarding `CCOc1ccccc1OCC(=O)O`, the cytotoxicity is 4.2% (inactive).
Consider `Cc1ccc2[nH]c3c(N4CCN(Cc5ccc6c(c5)OCO6)CC4)ncnc3c2c1`, for which the cytotoxicity is 30.3% (inactive).
In the case of `CCCC(=O)Nc1cc(-c2nn(C)c(=O)c3ccccc23)ccc1N1CCCCC1`, the cytotoxicity was -10.2% (inactive).
For `O=C(Nc1ccc(N2CCOCC2)c(Cl)c1)c1cccc(F)c1`, the cytotoxicity was 16.4% (inactive).
For `c1ccc2c(SCc3cn4cccnc4n3)ncnc2c1`, the cytotoxicity is 13.3% (inactive).
With `CCOC(=O)N1CCN(c2ccc(C(=O)c3ccccc3)cc2F)CC1`, the cytotoxicity was 7% (inactive).
In the case of `O=C(Nc1ccc(F)cc1F)c1cc(-c2ccco2)on1` it was -5.3% (inactive).
For `CCOc1cc(NC(=O)c2ccco2)c(OCC)cc1NC(=O)Cc1ccc(OC)c(OC)c1`, the cytotoxicity is -12% (inactive).
For `COc1ccc(-c2cc3ccccc3n2CC(O)CNC(CO)(CO)CO)cc1` (stereo unspecified) the value was 6.1% (inactive); for `CC(=O)Nc1ccc(-n2c(C)nc(=O)c(-c3ccccc3)c2C)cc1`, 2.9% (inactive); for `Cc1ccc2nc(-c3ccccn3)cc(C(=O)N3CCN(c4ncccn4)CC3)c2c1`, 8.9% (inactive).
On to `CCN(C)c1ccc(/C=N\n2nnnc2N)cc1`, for which the cytotoxicity is 51.3% (active).
Regarding `CC(C)c1nnc(NC(=O)CCS(=O)(=O)c2nc(-c3cccs3)cc(C(F)(F)F)n2)s1`, the cytotoxicity was 87% (active).
Consider `COc1ccc(Cl)cc1NC(=O)N1CCN(S(C)(=O)=O)CC1`, for which the cytotoxicity is -6.5% (inactive).
In the case of `CC(NC(=O)Cc1ccsc1)c1ccc(S(N)(=O)=O)cc1` (stereo unspecified) it was 5.5% (inactive).
Consider `COc1cc(NC(=O)Nc2ccccc2OC)c(OC)cc1NC(=O)CN1CCCCC1`, for which the cytotoxicity was 1.9% (inactive).
In the case of `CN(C)S(=O)(=O)c1ccc(C(=O)Nc2ccccn2)cc1` it was 0.8% (inactive); in that of `COc1ccc(C(=O)CSC2=C(C#N)C3(CCCCC3)C(C#N)=C(N)N2)cc1`, 22.5% (inactive); in that of `O=C(O)c1ccccc1NS(=O)(=O)c1cccc2cccnc12`, 21.6% (inactive).
`CC(C(=O)N1CCN(c2ccccc2)CC1)N1C(=O)C2CC=CCC2C1=O` (stereo unspecified): the cytotoxicity is -2.6% (inactive).
For the compound `COc1ccc(C(=O)c2ccc(OC)c(N)c2)cc1N`, the cytotoxicity was 78.9% (active).
`CCCCS(=O)CC(COc1ccc(Cl)cc1)OC(=O)c1ccccc1` (stereo unspecified): the cytotoxicity is -8.9% (inactive).
As for `CCCCOC(=O)Cn1c(=O)c2c(nc(Br)n2Cc2ccccc2)n(C)c1=O`, the cytotoxicity was -12.6% (inactive).
As for `Cc1cccc(Cn2c(SCCN3CCOCC3)nc3c2c(=O)n(C)c(=O)n3C)c1`, the cytotoxicity is -7.8% (inactive).
Turning to `CC(C)CCn1c(=O)c2ccccc2n2c(CN(C)Cc3ccccc3)nnc12`, the cytotoxicity is -12.8% (inactive).
On to `Cc1ccc(-c2noc(COc3ccccc3C)n2)cc1`, for which the cytotoxicity was -19.6% (inactive).
For `Cc1cccn2c(=O)c3cc(C(=O)N4CCN(C(=O)c5ccco5)CC4)n(C)c3nc12` the value was 3.5% (inactive); for `COc1ccc(-c2[nH]c(-c3cccc(OC)c3)nc2SCC(=O)NCc2ccco2)cc1`, 51.3% (active); for `COc1ccc(-c2cnc(N)nc2-c2ccc(OC)cc2O)cc1`, -4% (inactive).
`Oc1ccc(CN2CCN(Cc3ccccc3)CC2)c2cccnc12`: the cytotoxicity was 6.2% (inactive).
For `CCCCc1ccc(NC(=O)CSC2=C(C#N)C(c3ccco3)C3=C(CCCC3=O)N2)cc1` (stereo unspecified) the value was 72.2% (active); for `CC(C)CCn1c(SCC(=O)OCn2nnc3ccccc3c2=O)nc2ccccc2c1=O`, -1.3% (inactive).
Take `CC(C)Cn1c(CN(C)Cc2ccccc2)nc2c1c(=O)n(C)c(=O)n2C`: the cytotoxicity was -6.6% (inactive).
Turning to `CCC(C)NC(=O)NC1C(NC(=O)NC(C)CC)N(C)C(=O)N1C` (stereo unspecified), the cytotoxicity is -7.6% (inactive).
In the case of `O=C(c1c(Cl)nc2sccn12)N1CCN(c2cccc(Cl)c2)CC1` it was 75% (active); in that of `COC(=O)c1ccc(C)c(NC(=O)CN(c2ccc3c(c2)OCO3)S(C)(=O)=O)c1`, -6.6% (inactive).
For `CCC(C)NC(=O)C1c2cc(OC)c(OC)cc2C(=O)N(C)C1c1ccc(OC)cc1` (stereo unspecified), the cytotoxicity was -7.8% (inactive).
Take `COCc1nnc(NC(=O)c2ccc(S(=O)(=O)N(C)c3ccccc3)cc2)o1`: the cytotoxicity is 42.1% (inactive).
Take `CCCc1[nH]nc2c1C1(C(=O)N(C(C)C)c3ccccc31)C(C#N)=C(N)O2` (stereo unspecified): the cytotoxicity was -41.8% (inactive).
As for `CCOC(=O)N1CCN(C(=O)c2ccc3c(=O)n(Cc4ccc(OC)cc4)c(=S)[nH]c3c2)CC1`, the cytotoxicity was -14.8% (inactive).
`NC(=O)CSc1nnc(Cn2c(=O)sc3ccccc32)n1-c1ccccc1`: the cytotoxicity is 3.5% (inactive).
For the compound `Cc1ccccc1Cn1c(=O)n(CCCC(=O)NCc2ccco2)c(=O)c2ccccc21`, the cytotoxicity is -24.1% (inactive).
In the case of `O=C(CCN1CCc2ccccc21)c1ccc2c(c1)OCCO2` it was 1.9% (inactive).
Turning to `Cc1csc2ncc(C(=O)NCc3ccc4c(c3)OCO4)c(=O)n12`, the cytotoxicity is 67.4% (active).
In the case of `COc1ccccc1C(=O)NCc1ccncc1`, the cytotoxicity was -7.2% (inactive).
For `CC(=O)NC(C)C(=O)OCC(=O)c1ccc(Cl)s1` (stereo unspecified), the cytotoxicity was -1.2% (inactive).
`CCOC(=O)CSc1nc(N)cc(=O)[nH]1`: the cytotoxicity is -12% (inactive).
In the case of `Cc1ccc(-c2c3c(=O)n(C)c(=O)n(C)c3cn2Cc2ccccn2)cc1`, the cytotoxicity is -3.1% (inactive).
In the case of `CCOC(=O)Cc1nnc(NC(=O)Nc2ccccc2)s1` it was 5% (inactive).

The values above are taken from PubChem BioAssay AID430 (Sanford-Burnham Center for Chemical Genomics, 2006).
